Common to all, as to experiment: NCI-60 one-dose screen, 48 h (100 = growth as untreated, 0 = no growth, -100 = all killed)
The test system of one experiment is HOP-92 NSCLC. Conditions: 10 µM unless noted.
A further experiment deals with COLO 205 colon. Conditions: 10 µM.
Another experiment deals with HCT-15 colon. The settings on record: 10 µM.
Another experiment deals with SNB-19 CNS. Conditions: 10 µM unless noted.
The next experiment has as its system SK-MEL-5 melanoma. The settings on record: 10 µM unless noted.
Another experiment concerns LOX IMVI melanoma. The settings on record: 10 µM unless noted.
Another experiment deals with EKVX NSCLC. Conditions: 10 µM unless noted.
Another experiment concerns CCRF-CEM leukemia. The settings on record: 10 µM unless noted.
For another experiment, the system named is MOLT-4 leukemia. Conditions: 10 µM.
Another experiment has as its system SR leukemia. The settings on record: 10 µM.
A further experiment concerns OVCAR-8 ovarian. Conditions: 10 µM unless noted.
In another experiment the test system is IGROV1 ovarian. The settings on record: 10 µM.
The subject of the next experiment is MDA-MB-435 melanoma. The settings on record: 10 µM unless noted.
The subject of another experiment is MALME-3M melanoma. The settings on record: 10 µM unless noted.
In the next experiment the test system is SN12C renal. The settings on record: 10 µM unless noted.
In another experiment the test system is RPMI-8226 leukemia. Conditions: 10 µM unless noted.
For the next experiment, the system named is HCC-2998 colon. The settings on record: 10 µM unless noted.
The next experiment concerns NCI-H522 lung. Conditions: 10 µM unless noted.
The subject of a further experiment is TK-10 renal. The settings on record: 10 µM unless noted.

Each structure is given as a SMILES string. The panel holds about 83,000 compounds, 20% with a hit somewhere; the sample as a whole holds those more often.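 Assay: single dose, 48 h. Readout: percent growth (0 = no net growth; negative = cell death). Active: <10.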 A number with no mark means an inactive call. Active and inactive are the calls of the source.

On to `Nc1c(Br)cc2c3c(cccc13)-c1ccccc1-2`, for which the growth was 25% in the experiment on HOP-92 NSCLC; 88.2% in the experiment with COLO 205 colon; 49.3% with HCT-15 colon; 92.9% with SNB-19 CNS; 84.8% with SK-MEL-5 melanoma; 53.7% in the experiment on LOX IMVI melanoma. Moreover, the growth in the experiment with EKVX NSCLC was 53.1%; with CCRF-CEM leukemia it was 48.8%; with MOLT-4 leukemia, 53.8%; with SR leukemia, 9.02% (active); in the experiment with OVCAR-8 ovarian, 70.9%; in the experiment with IGROV1 ovarian, 48.1%. In addition, the growth with MDA-MB-435 melanoma is 78.8%.

Regarding `CCC1CN1P(=O)(OCCOC)N1CC1CC` (centres undefined), the growth in the experiment with HOP-92 NSCLC was 98.4%; in the experiment with COLO 205 colon, 119%; in the experiment on MALME-3M melanoma, 110%; with HCT-15 colon it was 99.4%; in the experiment on SNB-19 CNS, 104%; with SK-MEL-5 melanoma it was 109%. Besides, the growth was 105% with LOX IMVI melanoma; 101% in the experiment with SN12C renal; 108% in the experiment on MOLT-4 leukemia; 93.8% with SR leukemia; 105% in the experiment on RPMI-8226 leukemia; 105% in the experiment on OVCAR-8 ovarian. The growth is 111% in the experiment with IGROV1 ovarian and 104% in the experiment on HCC-2998 colon.

On to `[N-]=[N+]=NC(C(=O)O)c1ccccc1` (centres undefined), for which the growth in the experiment with NCI-H522 lung was 87.3%; in the experiment with COLO 205 colon, 104%; in the experiment on MALME-3M melanoma, 106%; in the experiment with HCT-15 colon it was 101%; in the experiment with SNB-19 CNS, 100%; in the experiment with SK-MEL-5 melanoma it was 116%. Moreover, the growth was 100% in the experiment with LOX IMVI melanoma; 99.7% in the experiment with EKVX NSCLC; 119% with SN12C renal; 106% with TK-10 renal; 87.4% with MOLT-4 leukemia; 100% in the experiment on OVCAR-8 ovarian. For the same compound, the growth is 99.9% with MDA-MB-435 melanoma and 96.9% with HCC-2998 colon.

Take `Fc1ccc(C2=NN(c3ccccc3)C(c3sc(N(CCCl)CCCl)nc3Cl)C2)cc1` (centres undefined): the growth is 64.2% in the experiment with NCI-H522 lung; 88.6% in the experiment with COLO 205 colon; 102% in the experiment on MALME-3M melanoma; 94.3% in the experiment with HCT-15 colon; 95.6% in the experiment with SNB-19 CNS; 83.2% in the experiment with SK-MEL-5 melanoma. Moreover, the growth with LOX IMVI melanoma was 83.2%; in the experiment with EKVX NSCLC it was 84%; with SN12C renal, 86.9%; in the experiment with TK-10 renal it was 117%; in the experiment with CCRF-CEM leukemia it was 83.1%; with MOLT-4 leukemia it was 65.4%. For the same compound, the growth with SR leukemia was 83%; in the experiment on OVCAR-8 ovarian, 87.5%; with IGROV1 ovarian it was 82.7%; in the experiment with MDA-MB-435 melanoma it was 93.9%.

As for `CC1=C(SCCC(=O)OCC(=O)NCCC[Te]c2ccccc2)C(=O)c2ccccc2C1=O`, the growth in the experiment with NCI-H522 lung is -6.75% (active); with COLO 205 colon, 47.6%; in the experiment on MALME-3M melanoma it was -7.94% (active); in the experiment with HCT-15 colon, 10.4%; in the experiment with LOX IMVI melanoma it was -12.6% (active); in the experiment on EKVX NSCLC, -3.84% (active). Moreover, the growth is 7.58% (active) with SN12C renal; 18.9% with TK-10 renal; 2.25% (active) with CCRF-CEM leukemia; 0.655% (active) with MOLT-4 leukemia; -8.41% (active) in the experiment with RPMI-8226 leukemia; 5.76% (active) in the experiment with OVCAR-8 ovarian. For the same compound, the growth with IGROV1 ovarian was -35.5% (active); with MDA-MB-435 melanoma, 4.67% (active); in the experiment with HCC-2998 colon, 10.1%.

With `[Br][Pb]([c]1ccccc1)([c]1ccccc1)[c]1ccccc1`, the growth was -92.3% (active) in the experiment with NCI-H522 lung; -98.7% (active) in the experiment with COLO 205 colon; -77.8% (active) with HCT-15 colon; -93% (active) with SNB-19 CNS; -100% (active) in the experiment with SK-MEL-5 melanoma; -100% (active) in the experiment on LOX IMVI melanoma. Besides, the growth in the experiment on EKVX NSCLC is -91.1% (active); in the experiment on TK-10 renal, -100% (active); with CCRF-CEM leukemia it was -21.5% (active); in the experiment with MOLT-4 leukemia, -24.4% (active); with SR leukemia, -37.8% (active); in the experiment with OVCAR-8 ovarian, -100% (active). The growth with HCC-2998 colon was -94.6% (active).

As to `O=C1NC(=S)NC(=O)C1=Cc1ccccc1`, the growth in the experiment on NCI-H522 lung was 117%; in the experiment on COLO 205 colon it was 103%; with MALME-3M melanoma, 132%; in the experiment on HCT-15 colon it was 99.5%; in the experiment on SNB-19 CNS it was 107%; in the experiment with SK-MEL-5 melanoma, 98.7%. The growth in the experiment with LOX IMVI melanoma is 85.1%; in the experiment on EKVX NSCLC, 111%; in the experiment on SN12C renal it was 106%; in the experiment with TK-10 renal it was 182%; in the experiment on MOLT-4 leukemia it was 115%; in the experiment on SR leukemia, 121%. Also, the growth in the experiment on RPMI-8226 leukemia was 130%; in the experiment on OVCAR-8 ovarian it was 110%; with IGROV1 ovarian, 119%.

As for `O=C1NC(=O)C(Cc2ccccc2)(Cc2ccccc2)C(=O)N1`, the growth in the experiment on NCI-H522 lung was 97.8%; in the experiment with COLO 205 colon, 125%; with HCT-15 colon, 108%; in the experiment with SNB-19 CNS, 102%; with SK-MEL-5 melanoma, 109%; in the experiment with LOX IMVI melanoma, 90.4%. Further, the growth in the experiment on EKVX NSCLC is 109%; with SN12C renal, 104%; with TK-10 renal, 99.5%; in the experiment with CCRF-CEM leukemia it was 101%; in the experiment with SR leukemia, 99.6%; with RPMI-8226 leukemia, 96.4%. The growth in the experiment on OVCAR-8 ovarian was 106%; with IGROV1 ovarian, 114%; in the experiment with MDA-MB-435 melanoma, 113%; in the experiment with HCC-2998 colon it was 104%.

With `c1ccc2nc(OCCN3CC3)ccc2c1`, the growth in the experiment on NCI-H522 lung was 47.1%; in the experiment on COLO 205 colon it was 68.1%; in the experiment on MALME-3M melanoma, 113%; in the experiment on HCT-15 colon, 86.5%; in the experiment with SNB-19 CNS, 87%; in the experiment with SK-MEL-5 melanoma it was 98.6%. Also, the growth was 86.3% with LOX IMVI melanoma; 80.7% in the experiment on EKVX NSCLC; 79.9% in the experiment with SN12C renal; 108% with TK-10 renal; 31.7% in the experiment with CCRF-CEM leukemia; 34% in the experiment on MOLT-4 leukemia. The growth was -13.3% (active) in the experiment with SR leukemia; 9.61% (active) in the experiment with RPMI-8226 leukemia; 78.2% in the experiment on OVCAR-8 ovarian; 35.1% in the experiment with IGROV1 ovarian; 83.3% in the experiment with MDA-MB-435 melanoma; 86.7% with HCC-2998 colon.

`CC(C)(C)N(Cc1ccccc1)N=O`: the growth in the experiment with NCI-H522 lung was 90.3%; in the experiment with COLO 205 colon it was 108%; in the experiment on MALME-3M melanoma it was 107%; in the experiment with HCT-15 colon, 103%; in the experiment with SNB-19 CNS, 97%; in the experiment with SK-MEL-5 melanoma it was 99.1%. The growth in the experiment on LOX IMVI melanoma is 93.7%; in the experiment on SN12C renal, 91.9%; in the experiment on CCRF-CEM leukemia it was 98.4%; in the experiment with MOLT-4 leukemia, 104%; in the experiment with RPMI-8226 leukemia it was 99.2%; in the experiment on OVCAR-8 ovarian, 95.7%. The growth was 103% in the experiment with IGROV1 ovarian, 102% in the experiment on MDA-MB-435 melanoma and 110% in the experiment on HCC-2998 colon.

Source of the values: PubChem BioAssay (NCI).
